Assays:
Conditions in all cases: concentration: 1 μM,replicates: in singlicate; n = 1
EPHA7 = system: EPHA7
EPHA8 = system: EPHA8
EPHB1 = system: EPHB1
EPHB2 = system: EPHB2
EPHB3 = system: EPHB3
EPHB4 = system: EPHB4
EPHB6 = system: EPHB6
ERBB2 = system: ERBB2
ERBB3 = system: ERBB3
ERBB4 = system: ERBB4
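Note: KINOMEscan kinase panel screen.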

SMILES	%Inh (EPHA7)	%Inh (EPHA8)	%Inh (EPHB1)	%Inh (EPHB2)	%Inh (EPHB3)	%Inh (EPHB4)	%Inh (EPHB6)	%Inh (ERBB2)	%Inh (ERBB3)	%Inh (ERBB4)
COc1ccc(Nc2nccc(N3CCC(NC(=O)c4cccc(C#N)c4)C3)n2)cc1 (stereo not shown) [GSK1379730]	3%	18%	0%	0%	3%	0%	0%	0%	0%	0%
NC(=O)c1ccc(-c2cc3ncnc(SCC(=O)O)c3s2)cc1	0%	0%	0%	0%	26%	1%	62%	33%	0%	10%
O=C(Nc1n[nH]c2cc(-c3ccco3)ccc12)C1CC1 [SB-737447]	0%	0%	0%	0%	6%	0%	34%	0%	0%	0%
CC(=O)Nc1nc2cnc(Nc3cc(NC(=O)c4cccc(CC(C)(C)C#N)c4)ccc3C)nc2s1	4%	72%	11%	55%	13%	37%	61%	42%	9%	0%
C[C@@H]1CNc2c(sc3ccc4nc(-c5ccncc5)ccc4c23)C(=O)N1	0%	0%	0%	0%	20%	17%	18%	14%	10%	0%
C[C@@H](Oc1cc(-n2cnc3cc(-c4ccncc4)ccc32)sc1C(N)=O)c1ccccc1Cl [GSK479719]	8%	15%	9%	0%	18%	12%	0%	0%	0%	0%
COc1cc(Nc2nccc(N3CCC(NC(=O)c4cccc(C#N)c4)C3)n2)cc(OC)c1OC (stereo not shown) [GSK1379751]	0%	0%	4%	0%	8%	19%	86%	41%	16%	31%
O=C(Nc1cccc(Oc2ccc3nccn3n2)c1)Nc1cccc(C(F)(F)F)c1	0%	92.6%	3%	39%	11%	16%	40%	22%	45%	0%
CN(c1ccccc1CNc1nc(Nc2ccc3c(c2)CC(=O)N3)ncc1C(F)(F)F)S(C)(=O)=O	61%	0%	11%	4%	0%	0%	38%	0%	0%	0%
COc1cc2nccc(Nc3ccc(Oc4ccccc4)cc3)c2cc1OC.Cl [GI261656]	0%	0%	9%	0%	0%	3%	90.9%	80%	99.6%	85%
Cl.c1ccc(Oc2ccc(Nc3ccnc4cc(-c5ccc(CN6CCNCC6)o5)ccc34)cc2)nc1 [GW567142]	0%	10%	0%	0%	0%	4%	96.2%	92%	97%	42%
Cc1ccn2nc(-c3ccc(F)cc3)c(-c3ccncc3)c2c1.Cl [GW457859]	0%	0%	0%	0%	2%	3%	8%	64%	24%	32%
CCOC(=O)N1CCC(n2cnc(-c3ccc(F)cc3)c2-c2ccnc(N)n2)CC1 [SB-219952]	1%	0%	0%	7%	11%	4%	30%	5%	21%	21%
CC(=O)c1c(-c2ccncc2)[nH]c(-c2ccncc2)c1C [GW493036]	1%	6%	12%	0%	3%	18%	0%	0%	17%	34%
COC(=O)c1cccc(NC(=O)NC2CCN(c3ccnc(NCc4ccc(F)cc4)n3)CC2)c1 [GSK1379860]	18%	19%	14%	0%	11%	4%	0%	21%	8%	6%
Cc1cccc2c(-c3ccncc3)c(-c3ccc(F)cc3)nn12.Cl [GW461487]	9%	16%	5%	94.5%	7%	0%	26%	1%	0%	16%
N#Cc1cccc(C(=O)NC2CCN(c3ccnc(Nc4ccc(F)cc4)n3)C2)c1 (stereo not shown) [GSK1379708]	0%	0%	9%	0%	13%	5%	0%	9%	0%	10%
NC(=O)Nc1sc(-c2ccc(F)cc2)cc1C(N)=O [GW789449]	0%	0%	24%	0%	14%	20%	64%	15%	54%	3%
CCCC(=O)Nc1n[nH]c2ncccc12 [SB-601436]	0%	0%	0%	0%	12%	16%	0%	0%	0%	0%

SMILES	%Inh (EPHA7)	%Inh (EPHA8)	%Inh (EPHB1)	%Inh (EPHB2)	%Inh (EPHB3)	%Inh (EPHB4)	%Inh (EPHB6)	%Inh (ERBB2)	%Inh (ERBB3)	%Inh (ERBB4)
Cn1ccc2ncnc(Oc3ccc(NC(=O)Nc4cnn(C(C)(C)C)c4)c(Cl)c3)c21	27%	41%	15%	50%	29%	15%	48%	31%	9%	12%
CC(C)c1nc(-c2cccc(NS(=O)(=O)c3ccccc3)c2)c(-c2ccnc(Nc3ccc4c(c3)CN(C)CC4)n2)s1 [GSK1649598]	13%	80%	34%	0%	0%	11%	98.5%	86%	97.7%	98.8%
CC(C)S(=O)(=O)N1CCN(Cc2ccc3c(c2)nc(NC(=O)c2ccsc2)n3C[C@H](O)c2ccccc2)CC1 [GW635815]	10%	19%	35%	16%	15%	14%	0%	0%	0%	0%
COc1cccc(C2=C(Nc3cccc(Cl)c3)C(=O)NC2=O)c1 [SB-341556]	7%	20%	0%	0%	17%	4%	29%	0%	0%	0%
OCCn1cc(-c2cnc3nnn(Cc4ccc5ncccc5c4)c3n2)cn1	0%	0%	0%	0%	0%	0%	17%	5%	0%	0%
CNC(=O)c1ccccc1Nc1nc(Nc2cccc(CS(C)(=O)=O)c2)ncc1C.O=CO [GSK1520489]	96.6%	96.2%	99.9%	88%	9%	91.6%	92.8%	92.1%	3%	98.2%
Cc1nnc(-c2ccc3occ(-c4ccc(S(C)=O)cc4)c3n2)o1 (stereo not shown)	0%	0%	0%	0%	10%	12%	0%	17%	0%	0%
C[C@@H](Oc1cc(-n2cnc3cc(-c4cnn(C)c4)ccc32)sc1C(N)=O)c1ccccc1Cl [GSK580432]	4%	34%	29%	0%	16%	19%	93.7%	0%	0%	0%
O=C(Nc1ccc(Oc2ccc3nc(NC(=O)C4CC4)cn3n2)c(F)c1)c1cccn(-c2ccccc2)c1=O	0%	79%	39%	60%	6%	35%	77%	15%	30%	1%
CN(c1cccc(CNc2nc(Nc3ccc4c(c3)CC(=O)N4)ncc2C(F)(F)F)c1)S(C)(=O)=O	33%	0%	20%	14%	1%	5%	56%	26%	0%	6%
Cl.Nc1n[nH]c2cc(-c3ccccn3)ccc12 [GSK2189892]	0%	0%	4%	0%	4%	0%	18%	9%	0%	0%
c1ccc(Oc2ccc(Nc3ccnc4ccc(-c5ccccn5)cc34)cc2)cc1 [GW407034]	0%	14%	0%	5%	1%	13%	49%	90.3%	89%	88%
Cc1ccc(Nc2ccnc(Nc3ccc4c(c3)CS(=O)(=O)C4)n2)cc1O.Cl [GW579362]	44%	85%	78%	25%	0%	16%	91.7%	17%	34%	69%
Cn1ccc2ncnc(Oc3ccc(NC(=O)Nc4cncc(C(F)(F)F)c4)c(Cl)c3)c21	74%	95.4%	45%	82%	37%	35%	66%	24%	0%	2%
C[C@@H](Oc1cc(-n2cnc3ccc(-c4ccncc4)cc32)sc1C(N)=O)c1ccccc1Cl [GSK483724]	14%	23%	26%	0%	9%	10%	0%	14%	0%	41%
CS(=O)(=O)Nc1ccc(-c2ccnc3[nH]ccc23)cc1 [GSK993273]	13%	18%	19%	6%	18%	0%	5%	15%	0%	0%
O=C(Nc1ccccc1)c1cccc(Oc2ccc3nccn3n2)c1	0%	1%	13%	8%	0%	3%	64%	0%	39%	0%
Cn1ccc2ncnc(Oc3ccc(NC(=O)Nc4ccnc(C(F)(F)F)c4)c(Cl)c3)c21	6%	14%	5%	28%	25%	20%	36%	20%	0%	0%

From paper PMC5540273 (PLoS ONE, 2017)
